In PubChem BioAssay AID602342 (Broad Institute, 2012) one finds activation (reporter increase) data, which are given here for 73 compounds.

Molecules are shown by their SMILES. In all, about 340,000 compounds went through this assay and about 1,000 (0.29%) were called active. The sample as a whole holds a higher share of actives than the screen did. Unmarked numbers belong to inactive results.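 The calls were made as follows: active = mean replicate activation score at least 90 and every replicate individually at or above 90; inconclusive = only one of the two criteria met; inactive = neither criterion met.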

This assay can be described thus: compounds raising miR-122 luciferase sensor output – cell-based, single point, plate reader, miR-122 inhibitor project, primary screen (AID 602342).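 Also: higher luciferase means less miR-122 activity so hits act as miR-122 inhibitors.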 Conditions: Huh7 miR-122 Renilla luciferase sensor, 48 h, stronger effect = higher value, neutral wells = 0, positive control = 100; at 16.7 µM unless noted.
In the case of `C[C@H](CO)N1C[C@H](C)[C@@H](CN(C)C(=O)C2CC2)Oc2ncc(-c3cccc(F)c3)cc2C1=O`, the activation (reporter increase) was -1.71%. With `O=C(NNC(=O)c1cc(S(=O)(=O)N2CCCCC2)ccc1Cl)c1ccccc1O`, the activation (reporter increase) is -7.51% [at 12.5 µM]. Then `COc1ccccc1CNS(=O)(=O)c1cc2c3c(c1)CCC(=O)N3CCC2`, with 6.96% [at 12.5 µM]. `CSc1ccc(S(=O)(=O)NC2CCCCC2)cc1`: the activation (reporter increase) is 102% [at 12.5 µM] (active). On to `Cc1cc(C)cc(NS(=O)(=O)c2ccc(F)cc2)c1`, for which the activation (reporter increase) is 117% [at 12.5 µM] (active).

Consider `C[C@@H]1CN([C@@H](C)CO)C(=O)c2cc(NC(=O)Nc3cccc4ccccc34)ccc2O[C@H]1CN(C)Cc1ccc(Oc2ccccc2)cc1`, for which the activation (reporter increase) is -7.47%. Take `COc1ccc(CN(C)C[C@H]2Oc3c(NS(=O)(=O)c4ccccc4)cccc3C(=O)N([C@@H](C)CO)C[C@H]2C)cc1`: the activation (reporter increase) is 4.79%. `O=C(/C=C(O)/C=C/c1ccc(O)cc1)/C=C/c1ccc(O)cc1`: the activation (reporter increase) is 140% [at 12.5 µM] (active). With `CCOc1ncccc1C(=O)NNC(=O)c1cccc(S(=O)(=O)Nc2ccccc2OC)c1`, the activation (reporter increase) is -0.667% [at 12.5 µM]. For the compound `O=C(CN1CCOCC1)Nc1cc(Cl)ccc1Cl`, the activation (reporter increase) is 101% [at 12.5 µM] (active). Take `Cc1cc(C(C)(C)C)cc(S(=O)(=O)Nc2ccc(C(=O)O)cc2)c1C`: the activation (reporter increase) was 165% [at 12.5 µM] (active). With `C[C@H]1CCCCO[C@@H](CN(C)C(=O)Nc2cccc3ccccc23)[C@@H](C)CN([C@@H](C)CO)C(=O)c2cc(NS(=O)(=O)c3cn(C)cn3)ccc2O1`, the activation (reporter increase) was -0.833%. For `COc1ccc(C)cc1S(=O)(=O)Nc1cccc(Cl)c1Cl`, the activation (reporter increase) was 66.7% [at 12.5 µM].

For the compound `CN(C)C(=O)[C@@H]1[C@@H](CO)[C@@H]2Cn3c(cccc3=O)[C@H]1N2CC1CCCCC1`, the activation (reporter increase) is -3.4%. Consider `C[C@@H]1CCCCO[C@@H](CN(C)S(=O)(=O)c2cn(C)cn2)[C@@H](C)CN([C@@H](C)CO)C(=O)c2cc(NC(=O)Nc3ccc(C(F)(F)F)cc3)ccc2O1`, for which the activation (reporter increase) was -9.96%. Then `CCCC#Cc1cnc2c(c1)C(=O)N([C@H](C)CO)C[C@H](C)[C@H](CN(C)S(=O)(=O)c1cn(C)cn1)O2`, with -3.62%; and `C[C@H](CO)N1C[C@H](C)[C@H](CN(C)Cc2ccc(C(=O)O)cc2)Oc2c(NC(=O)C3CCOCC3)cccc2C1=O`, with -5.1%; and `CCOc1ccc(S(=O)(=O)Nc2ccncc2)c(C)c1C`, with 20.9% [at 12.5 µM]. Consider `O=S(=O)(NC1CCCC1)c1ccc(-n2cnnn2)cc1`, for which the activation (reporter increase) was -2.1% [at 12.5 µM].

Regarding `Cc1cc(S(=O)(=O)NC2CCCCC2)ccc1OCC(=O)NCc1cccnc1`, the activation (reporter increase) is 72% [at 12.5 µM]. Regarding `COc1ccc(OCCCC(=O)NCCc2ccccc2)cc1`, the activation (reporter increase) was 223% [at 12.5 µM] (active). As for `Cc1ccc(S(=O)(=O)Nc2ccc3c(c2)C(=O)N([C@H](C)CO)C[C@H](C)[C@H](CN(C)S(=O)(=O)c2ccc(F)cc2)O3)cc1`, the activation (reporter increase) was -7.86%. On to `O=C(Nc1cc(S(=O)(=O)Nc2ccc(Cl)cc2)ccc1O)c1ccc(F)cc1F`, for which the activation (reporter increase) was 118% [at 12.5 µM] (active). As to `CCCNC(=O)N1C[C@@H](O)COC[C@@H]2O[C@@H](CC(=O)O)CC[C@H]21`, the activation (reporter increase) was 0.047%. For `Cn1c(=O)c2cn(-c3cccc4ccccc34)cc2n(C)c1=O`, the activation (reporter increase) was -1.8% [at 12.5 µM]. In the case of `CCOC(=O)c1c(C)[nH]c(C)c1S(=O)(=O)NCCCc1ccco1`, the activation (reporter increase) is 128% [at 12.5 µM] (active).

Turning to `COc1ccc(CCNC(=O)c2ccccc2OCc2ccccc2)cc1`, the activation (reporter increase) was -1.62% [at 12.5 µM]. For the compound `COc1ccc(NC(=O)N(C)C[C@@H]2Oc3ccc(NC(=O)Cc4cn(C)c5ccccc45)cc3CC(=O)N([C@@H](C)CO)C[C@H]2C)cc1`, the activation (reporter increase) is -1.9%. With `CN1CCN(C(=O)C[C@H]2C[C@@H]3c4cc(NS(=O)(=O)c5ccc(F)cc5)ccc4O[C@@H]3[C@@H](CO)O2)CC1`, the activation (reporter increase) is -5.91%. As to `CSc1nc2ccc(NC(=O)c3c(F)cccc3F)cc2s1`, the activation (reporter increase) was -16% [at 12.5 µM]. As to `CC(=O)N(C)C[C@@H]1Oc2cc(-c3cccnc3)ccc2S(=O)(=O)N([C@@H](C)CO)C[C@H]1C`, the activation (reporter increase) is 0.602%. Take `C[C@@H]1CN([C@@H](C)CO)C(=O)c2cc(NC(=O)Cc3ccccc3)ccc2O[C@@H](C)CCCCO[C@H]1CN(C)C(=O)Cc1ccccc1`: the activation (reporter increase) is 0.724%. In the case of `CN1C(=O)c2cc(NC(=O)c3ccc(F)c(F)c3)ccc2OC[C@H]2O[C@@H](CC(=O)N3CCCCC3)CC[C@H]21`, the activation (reporter increase) is -8.45%.

For the compound `CC1CCCCC1NC(=O)/C(C#N)=C/C=C/c1ccccc1[N+](=O)[O-]` (stereo not drawn), the activation (reporter increase) is 102% [at 12.5 µM] (active). Next, `C[C@@H]1CN([C@H](C)CO)C(=O)c2cccc(NC(=O)c3cnccn3)c2O[C@@H]1CN(C)Cc1ccncc1`: -3.39%; `CO[C@@H]1CN(C)C(=O)c2ccc(NC(=O)C3CCC3)cc2OC[C@H](C)N(C(=O)CN(C)C)C[C@H]1C`: -7.5%; `O=C(C[C@@H]1C[C@@H]2c3cc(NC(=O)Nc4ccccc4F)ccc3O[C@@H]2[C@H](CO)O1)NCCc1ccccc1`: -2.6%. Consider `O=C(C1CCC1)N1CCCCN2[C@H](C1)[C@@H](c1ccc(C#CC3CCCC3)cc1)[C@@H]2CO`, for which the activation (reporter increase) was -25.6%.

`Cc1sc2ncnc(SCC(=O)Nc3ccc(CN4CCCC4)cc3)c2c1C`: the activation (reporter increase) was 2.95% [at 12.5 µM]. As to `CS(=O)(=O)N(CC(=O)Nc1ccc(F)cc1)C1CCCCC1`, the activation (reporter increase) is 0.106% [at 12.5 µM]. Then `O=C1c2ccccc2C(=O)C1c1ccccc1F`, with -3.15% [at 12.5 µM]; and `COc1ccc(NS(=O)(=O)c2ccc(NC(=O)c3ccc(N(C)S(C)(=O)=O)cc3)cc2)cc1`, with 3.93% [at 12.5 µM]. Regarding `C[C@@H]1CN([C@@H](C)CO)S(=O)(=O)c2ccc(-c3cccc(C(=O)N(C)C)c3)cc2O[C@@H]1CN(C)C(=O)Nc1ccccc1`, the activation (reporter increase) was 18.2%. Next, `Cc1noc(C)c1NC(=O)Nc1ccc2c(c1)CC(=O)N([C@@H](C)CO)C[C@@H](C)[C@H](CN(C)Cc1ccc(Oc3ccccc3)cc1)O2`: -3.38%; `C[C@@H]1CCCCO[C@@H](CN(C)Cc2ccncc2)[C@H](C)CN([C@@H](C)CO)C(=O)c2cc(N(C)C)ccc2O1`: 9.37%; `CNC(=O)C[C@@H]1CC[C@@H]2[C@H](COC[C@H](O)CN2Cc2ccc(C(F)(F)F)cc2)O1`: 1.05%. For `CC(=O)N1[C@H](CO)[C@H]2c3ccccc3N(C(=O)c3ccc(F)cc3)C[C@H]21`, the activation (reporter increase) was -19.2%. Turning to `O=C(NC1CCCC1)[C@@H]1[C@@H](CO)[C@@H]2Cn3c(ccc(-c4ccc(F)cc4)c3=O)[C@H]1N2Cc1cocn1`, the activation (reporter increase) was 1.2%. For `Cc1cc(C(=O)N/N=C\C(Br)=C\c2ccccc2)c(C)o1`, the activation (reporter increase) was 1.4% [at 12.5 µM]. With `O=C(CN1CCOCC1)Nc1ccc(NC(=O)CN2CCOCC2)c(Cl)c1`, the activation (reporter increase) was 4.91% [at 12.5 µM].

Take `COc1ccc(F)cc1S(=O)(=O)Nc1ccc2c(c1)OCO2`: the activation (reporter increase) was 99.7% [at 12.5 µM] (active). As for `COc1ccc(S(=O)(=O)Nc2ccc3c(c2)OCO3)cc1Cl`, the activation (reporter increase) was 37.2% [at 12.5 µM].

On to `CN1C(=O)c2cc(NS(=O)(=O)c3ccc(Cl)cc3)ccc2OC[C@H]2O[C@@H](CC(=O)O)CC[C@H]21`, for which the activation (reporter increase) was 37.8%. For `COc1ccc(/C=C/C(=O)c2c(O)cc(OC)cc2OC)cc1`, the activation (reporter increase) is 2.04% [at 12.5 µM]. For `Cc1cc(-c2ccc(C)c(S(=O)(=O)NCCCN(Cc3ccccc3)C(C)C)c2)on1`, the activation (reporter increase) is 46.4% [at 12.5 µM]. With `CCCNC(=O)Nc1ccc2c(c1)C(=O)N(C)[C@@H]1CC[C@@H](CC(=O)NC)O[C@H]1CO2`, the activation (reporter increase) is -13.3%. On to `COc1ccc(CN(C)C[C@H]2OCCCC[C@@H](C)Oc3ccc(NS(=O)(=O)c4ccccc4)cc3C(=O)N([C@@H](C)CO)C[C@@H]2C)cc1`, for which the activation (reporter increase) is -4.79%.

For the compound `COc1ccc(S(=O)(=O)Nc2ccc3c(c2)C(=O)N([C@@H](C)CO)C[C@@H](C)[C@H](CN(C)C(=O)CCC(F)(F)F)OCCCC[C@H](C)O3)cc1`, the activation (reporter increase) was -1.47%. With `CCc1ccc(-c2cc(C)no2)cc1S(=O)(=O)NCCc1ccc(S(N)(=O)=O)cc1`, the activation (reporter increase) is 124% [at 12.5 µM] (active). With `CCN(C[C@@H]1[C@H](c2ccccc2)[C@@H](CO)N1CC1CC1)C(=O)c1ccccn1`, the activation (reporter increase) was -7.14%.

With `COc1ccccc1-c1cc(NC(C)=O)c2ncc(-c3ccc(F)cc3)n2c1`, the activation (reporter increase) was 5.94% [at 12.5 µM]. Then `O=[N+]([O-])c1ccccc1/C=C/CN1CCCC(CO)C1` (stereo not drawn), with 4.13% [at 12.5 µM]. Then `COc1ccc(OC)c(/C=N/NC(=O)c2ccc[n+](CC(=O)c3ccccc3)c2)c1`, with -4.06% [at 12.5 µM]. `Cc1ccc(-c2ccc3c(c2)O[C@@H](CN(C)C(=O)CC2CC2)[C@@H](C)CN([C@@H](C)CO)S3(=O)=O)cc1`: the activation (reporter increase) was 12.9%. `O=C(NN=Cc1ccccc1)c1ccccc1`: the activation (reporter increase) is -2.03% [at 12.5 µM]. For `OC[C@@H]1[C@H](c2ccc(C#CC3CC3)cc2)[C@@H]2CN(CCC(F)(F)F)CCCCN12`, the activation (reporter increase) is 12.9%. `CC(=O)N1CC[C@@H]2[C@@H](CO)N(C)c3ccc(-c4ccc(C#N)cc4)cc3[C@@H]21`: the activation (reporter increase) was -2.99%.

With `O=C(Oc1ccc(C(=S)N2CCOCC2)cc1)c1ccc(F)cc1`, the activation (reporter increase) is 330% [at 12.5 µM] (active). Then `CC1CCCCC1NC(=O)COc1ccc(C#N)cc1` (stereo not drawn), with -5.71% [at 12.5 µM]; and `C[C@H]1CN([C@@H](C)CO)C(=O)c2cc(N(C)C)ccc2O[C@@H]1CN(C)S(=O)(=O)c1ccc(Cl)cc1`, with 47.5%; and `CC(C)CNS(=O)(=O)c1ccc(CCC(=O)NCc2ccc(Cl)cc2)cc1`, with 15.1% [at 12.5 µM]. `COc1ccc(CNS(=O)(=O)c2cc(-c3cc(C)no3)ccc2C(C)C)cc1`: the activation (reporter increase) is 200% [at 12.5 µM] (active). `C[C@H](CO)N1C[C@H](C)[C@H](CN(C)CC2CCCCC2)Oc2c(NC(=O)c3cnccn3)cccc2C1=O`: the activation (reporter increase) is 119% (active).
